Measured values taken from PubChem BioAssay AID2685 (National Center for Advancing Translational Sciences (NCATS), 2010).
In all, about 320,000 compounds went through this assay and about 2,100 (0.66%) were called active. Roughly 53% stayed inconclusive and do not appear here. The call rests on the fitted dose curve; in most records, active means well fitted inhibition curve with a large enough effect in the signal ratio, with a control signal flat (not every such curve was filed as active); inconclusive means small, poorly fitted or top-dose-only effect, or effect the other way, or a change in a side signal; inactive means flat fitted curve, though single readings scatter; the % refers to the signal ratio. This excerpt belongs to a sample that is enriched for actives.
Potency means the concentration at half of the fitted maximal effect.

Assay: qHTS Assay for Lipid Storage Modulators in Drosophila S3 Cells;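 on cell number change: cells counted by Cell Tracker Red CMTPX staining in the red channel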; on lipid storage change, negative = inhibition: on the % scale 0 is the no-effect control and ±100 the full control effect
Settings: BODIPY lipid droplet fluorescence, 18-24 h, cells fed with added oleic acid; cell number change: measured here: cell count max response; series mostly up to 46.1 µM; lipid storage change, negative = inhibition: at the top concentration
Method in brief: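 Drosophila S3 cells got compounds at several concentrations plus oleic acid (400 uM solution). Laser-scanning cytometry with 488 nm excitation read lipid droplets at 500-530 nm and cells at 575-640 nm. Percent activity was relative to 20 uM Triacsin C.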
For `O=C(Nc1ccc(Cl)c(S(=O)(=O)N2CCOCC2)c1)c1ccc2c(c1)OCCO2`, the “lipid storage change, negative = inhibition” value was -7.25% (inactive) and the cell number change was 19.2%.
With `COc1ccc(S(=O)(=O)NC2CCCC2)cc1Cl` the “lipid storage change, negative = inhibition” value was -23% (inactive).
With `COc1ccc(C(=O)O)cc1S(=O)(=O)N1CCN(c2ccccn2)CC1` the Potency was 820 nM (active) and the cell number change was 2.78%.
With `CC(=O)Nc1ccc(S(=O)(=O)NNC(=O)C(=O)NNc2ccccn2)cc1` the “lipid storage change, negative = inhibition” value was -15.1% (inactive) and the cell number change was -5.03%.
With `COc1ccc(S(=O)(=O)NC2CCCC2)cc1NC(C)=O` the “lipid storage change, negative = inhibition” value was -1.83% (inactive) and the cell number change was 17.4%.
In the case of `O=S(=O)(Nc1nnc(C2CCCCC2)s1)c1ccc(F)cc1`, the “lipid storage change, negative = inhibition” value is reported as -48.6% (inactive) and the cell number change is reported as -12.8%.
In the case of `O=C1CCCN1CCC12CC3CC(CC(C3)C1)C2`, the “lipid storage change, negative = inhibition” value is reported as 6.49% (inactive) and the cell number change is reported as -8.85%.
With `N#Cc1ccccc1S(=O)(=O)N1CCN(C(=O)C2CCC2)CC1` the “lipid storage change, negative = inhibition” value was 14.4% (inactive) and the cell number change was 17.3%.
For `COc1ccc(Br)cc1CN(C)C(=O)Cc1ccc(OC)c(S(=O)(=O)N2CCOCC2)c1`, the Potency was 10300 nM (active) and the cell number change was 30.1%.
With `Cc1nnc(SCC(=O)NNC(=O)c2ccccc2)n1-c1ccccc1` the “lipid storage change, negative = inhibition” value was -11.8% (inactive).
For `Cc1cccc(NC(=O)CCS(=O)(=O)c2ccccc2)n1`, the “lipid storage change, negative = inhibition” value was 8.98% (inactive) and the cell number change was 3.85%.
With `CC(C)(C)n1nc2c(c1NC(=O)c1ccc(Br)o1)CS(=O)C2` (centres undefined) the “lipid storage change, negative = inhibition” value was -2.21% (inactive) and the cell number change was 12.2%.
In the case of `COc1ccc2[nH]cc(CCNS(=O)(=O)c3ccc(F)cc3)c2c1`, the “lipid storage change, negative = inhibition” value is reported as -4.21% (inactive) and the cell number change is reported as -14.3%.
For `CN(C)N1C(=O)CC(C)(c2ccc([N+](=O)[O-])cc2)C1=O` (centres undefined), the “lipid storage change, negative = inhibition” value was -2.1% (inactive) and the cell number change was -4.15%.
For `CC1CCN(CCCNC(=O)C2CCN(S(=O)(=O)N3CCC4(CC3)OCCO4)CC2)CC1`, the “lipid storage change, negative = inhibition” value was -18.8% (inactive) and the cell number change was 1.22%.
In the case of `COc1ccc(CNC(=O)c2ccc(Cl)c(S(=O)(=O)N3CCOCC3)c2)cc1OC`, the Potency is reported as 1640 nM (active) and the cell number change is reported as -21%.
For `Cc1cc(C)n2nc(Sc3ncccc3[N+](=O)[O-])nc2n1`, the “lipid storage change, negative = inhibition” value was -0.347% (inactive) and the cell number change was -8.83%.
For `Cn1c(=O)c2c(nc(NCCCO)n2Cc2cccc(Br)c2)n(C)c1=O`, the “outcome” value was “inactive”.
With `CCN(CC(=O)Nc1ccccc1OC)C(=O)C1CCCC1` the “outcome” value was “inactive” and the cell number change was -11%.
For `COc1cccc(CNC(=O)c2ccc(NC(=O)CC3SC(N4CCCCC4)=NC3=O)cc2)c1` (centres undefined), the “outcome” value was “inactive” and the cell number change was 11.7%.
In the case of `COc1ccc(-n2c(SCC(=O)NCC3CCCO3)nc3c([nH]c4ccccc43)c2=O)cc1OC` (centres undefined), the “outcome” value is reported as “inactive” and the cell number change is reported as -13.6%.
For `O=[N+]([O-])c1cccc(-c2nc(-c3ccccc3)c(-c3cccs3)[nH]2)c1`, the “lipid storage change, negative = inhibition” value was -10.9% (inactive) and the cell number change was -14.7%.
In the case of `CCN(CC)CCCNC(=S)N(Cc1cccnc1)Cc1cc2cc(C)ccc2[nH]c1=O`, the “lipid storage change, negative = inhibition” value is reported as 11.3% (inactive) and the cell number change is reported as 5.5%.
In the case of `Cc1nc2c(sc3nc(N4CCOCC4)c4c(c32)CC(C)(C)OC4)c(-c2ccccc2)c1C(=O)O`, the “outcome” value is reported as “inactive” and the cell number change is reported as 21%.
With `COc1ccc(C(=O)N2CCN(c3ccccc3)CC2)cc1S(=O)(=O)N1CCOCC1` the Potency was 3260 nM (active) and the cell number change was 0.901%.
With `COc1ccc(C(=O)OCc2cc(C)ccc2C)cc1S(=O)(=O)N1CCCC1` the Potency was 82 nM (active) and the cell number change was -10.2%.
In the case of `COc1ccc(OCCNC(=O)c2ccccc2OCC(=O)N2CCCCC2)cc1`, the “lipid storage change, negative = inhibition” value is reported as -8.65% (inactive) and the cell number change is reported as -14.3%.
With `CCN(C(=O)COC(=O)CCOc1ccccc1)c1c(N)n(Cc2ccccc2)c(=O)[nH]c1=O` the “lipid storage change, negative = inhibition” value was 6.7% (inactive) and the cell number change was 3.61%.
For `COCCCNC(=O)CS(=O)Cc1nc(-c2ccccc2C)oc1C` (centres undefined), the “lipid storage change, negative = inhibition” value was 5.85% (inactive) and the cell number change was -1.92%.
With `CC(C)Oc1ccc(C(=O)Nc2c3c(nn2C(C)(C)C)CS(=O)(=O)C3)cc1` the “lipid storage change, negative = inhibition” value was -14.1% (inactive).
In the case of `O=C(COC(=O)C1CCN(c2ccc(C(F)(F)F)cn2)CC1)NCc1ccc(Cl)cc1Cl`, the “lipid storage change, negative = inhibition” value is reported as -2.28% (inactive) and the cell number change is reported as 7.81%.
For `O=C1CCCC2(O)C1C(c1cccc(Br)c1)NC(=O)N2Cc1ccccc1` (centres undefined), the “lipid storage change, negative = inhibition” value was -9.4% (inactive) and the cell number change was 1.15%.
With `O=C(C1CCN(Cc2cccs2)CC1)N1CCN(Cc2ccc3c(c2)OCO3)CC1` the “lipid storage change, negative = inhibition” value was 2.29% (inactive) and the cell number change was 20.4%.
For `O=C(Nc1ccc(Cl)cc1)Nc1ccon1`, the “lipid storage change, negative = inhibition” value was -1.42% (inactive) and the cell number change was 28.2%.
For `COc1ccc(CNC(=O)CSc2n[nH]c(N)n2)cc1`, the “outcome” value was “inactive” and the cell number change was 2.63%.
In the case of `CCOc1ccccc1N(CC(=O)NCc1ccco1)C(=O)CCC(=O)Nc1nccs1`, the Potency is reported as 2590 nM (active) and the cell number change is reported as -1.71%.
In the case of `COc1cc(/C=C/C(=O)N2CCN(c3ccccn3)CC2)cc(OC)c1OC`, the Potency is reported as 16400 nM (active) and the cell number change is reported as -26.3%.
With `COc1ccc(C(=O)N2CCCC2)cc1S(=O)(=O)N1CCOCC1` the Potency was 7310 nM (active) and the cell number change was 9.79%.
With `CCn1c(=O)c2ccccc2n(CC(=O)NCCC2=CCCCC2)c1=O` the “lipid storage change, negative = inhibition” value was 3.41% (inactive) and the cell number change was 25.4%.
With `Cc1ccc(-c2csc3ncnc(SCC(=O)NCc4ccc5c(c4)OCO5)c23)cc1` the “lipid storage change, negative = inhibition” value was 4.42% (inactive) and the cell number change was -1.52%.
For `Cc1ccccc1NS(=O)(=O)c1ccc(C)c(C(=O)N2CCOCC2)c1`, the “lipid storage change, negative = inhibition” value was 10.2% (inactive) and the cell number change was 1.29%.
For `Cc1nc2c(n1O)CCC/C2=N\O`, the “outcome” value was “inactive” and the cell number change was -1.11%.
In the case of `Cc1noc(C)c1C(=O)Nc1nnc(CC(C)C)s1`, the “lipid storage change, negative = inhibition” value is reported as -7.24% (inactive) and the cell number change is reported as 23.9%.
With `Cc1ccc(S(=O)(=O)N2CCN(C(=O)COC(=O)Cc3ccc(F)cc3)CC2)c(C)c1` the “lipid storage change, negative = inhibition” value was 3.61% (inactive) and the cell number change was -6.09%.
In the case of `CN1CCC(N(C)C(=O)c2ccc(Cl)c(S(=O)(=O)N3CCCCC3)c2)CC1`, the Potency is reported as 14600 nM (active) and the cell number change is reported as -2.26%.
For `C=CCn1c(CNC(=O)c2ccccc2F)nnc1SCC(=O)NC(C)c1ccccc1` (centres undefined), the “lipid storage change, negative = inhibition” value was 9.08% (inactive) and the cell number change was 1.35%.
In the case of `CN(C(=O)c1ccc(Cl)c(S(=O)(=O)N2CCOCC2)c1)c1ccccc1C(=O)O`, the Potency is reported as 820 nM (active) and the cell number change is reported as -5.89%.
For `Cc1ccc(Cn2ncc(Cl)c(Cl)c2=O)cc1`, the “lipid storage change, negative = inhibition” value was -3.59% (inactive) and the cell number change was 1.44%.
With `COc1ccccc1N(CC(=O)NCCc1ccccc1)C(=O)CCC(=O)Nc1nccs1` the Potency was 2060 nM (active) and the cell number change was -5.22%.
With `CN(Cc1cnn(C)c1)C(=O)c1cc(COc2c(F)cccc2F)on1` the “outcome” value was “inactive” and the cell number change was 16.3%.
In the case of `COC(=O)c1cc(OC)c(OC)cc1NC(=S)N1CCN(c2ccccn2)CC1`, the “lipid storage change, negative = inhibition” value is reported as 5.07% (inactive) and the cell number change is reported as -13.1%.
In the case of `Cc1ccc(NC(=O)c2sc3nc(N4CCOCC4)c4c(c3c2N)CC(C)(C)OC4)cc1`, the “outcome” value is reported as “inactive”.
With `Cc1cc2occ(CC(=O)Nc3nccs3)c2cc1C(C)C` the “outcome” value was “inactive”.
For `O=C(Cn1cnc2ccccc2c1=O)NCCC(=O)Nc1ccccc1C(F)(F)F`, the Potency was 65.1 nM (active) and the cell number change was -3.75%.
With `COCCNC(=O)CSc1nnc(NC(=O)C2CC(=O)N(c3ccccc3OC)C2)s1` (centres undefined) the “outcome” value was “inactive” and the cell number change was 3.03%.
